Data from PubChem BioAssay (NCATS).
Records with an inconclusive call do not appear. The source made the active and inactive calls. Unless noted, calls come from the whole dose curve; as a rule, active = well fitted inhibition curve with a large enough effect; inconclusive = small, poorly fitted or top-dose-only effect; inactive = flat fitted curve, though single readings scatter.

Key:
3D7 = experiment: qHTS profiling for inhibitors of Plasmodium falciparum proliferation (AID 504749); note: nearly all actives have a fitted effect of over 60% in size; note: potency is the fitted concentration of half-maximal effect; conditions: P. falciparum in erythrocytes, SYBR Green DNA, 72 h; series mostly up to 12.8 µM
How it was run: (§1)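 P. falciparum-infected erythrocytes (0.3% parasitemia, 2.5% hematocrit) incubated with compound 72 h at 37 C, 5% CO2. Parasite DNA detected by SYBR Green after lysis, overnight at room temperature; normalised to 0.29 uM artemisinin and DMSO.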

AA1029 = experiment: as above; conditions: P. falciparum in erythrocytes, SYBR Green DNA, 72 h; series mostly up to 12.8 µM
How it was run: as §1

CP192 = experiment: as above; conditions: P. falciparum in erythrocytes, SYBR Green DNA, 72 h; series mostly up to 28.7 µM
How it was run: as §1

CP194 = experiment: as above; conditions: P. falciparum in erythrocytes, SYBR Green DNA, 72 h; series mostly up to 12.8 µM
How it was run: as §1

CP203 = experiment: as above; conditions: P. falciparum in erythrocytes, SYBR Green DNA, 72 h; series mostly up to 12.8 µM
How it was run: as §1

CP211 = experiment: as above; conditions: P. falciparum in erythrocytes, SYBR Green DNA, 72 h; series mostly up to 12.8 µM
How it was run: as §1

CP260 = experiment: as above; conditions: P. falciparum in erythrocytes, SYBR Green DNA, 72 h; series mostly up to 12.8 µM
How it was run: as §1

CP266 = experiment: as above; conditions: P. falciparum in erythrocytes, SYBR Green DNA, 72 h; series mostly up to 28.7 µM
How it was run: as §1

CP315 = experiment: as above; conditions: P. falciparum in erythrocytes, SYBR Green DNA, 72 h; series mostly up to 12.8 µM
How it was run: as §1

GB4 = experiment: as above; conditions: P. falciparum in erythrocytes, SYBR Green DNA, 72 h; series mostly up to 12.8 µM
How it was run: as §1

PAD = experiment: as above; conditions: P. falciparum in erythrocytes, SYBR Green DNA, 72 h; series mostly up to 12.8 µM
How it was run: as §1

TAB109 = experiment: as above; conditions: P. falciparum in erythrocytes, SYBR Green DNA, 72 h; series mostly up to 12.8 µM
How it was run: as §1

7G8 = experiment: as above; conditions: P. falciparum in erythrocytes, SYBR Green DNA, 72 h; series mostly up to 12.8 µM
How it was run: as §1

CP268 = experiment: as above; conditions: P. falciparum in erythrocytes, SYBR Green DNA, 72 h; series mostly up to 12.8 µM
How it was run: as §1

DIV14 = experiment: as above; conditions: P. falciparum in erythrocytes, SYBR Green DNA, 72 h; series mostly up to 12.8 µM
How it was run: as §1

DIV17 = experiment: as above; conditions: P. falciparum in erythrocytes, SYBR Green DNA, 72 h; series mostly up to 12.8 µM
How it was run: as §1

ICS = experiment: as above; conditions: P. falciparum in erythrocytes, SYBR Green DNA, 72 h; series mostly up to 12.8 µM
How it was run: as §1

W2 = experiment: as above; conditions: P. falciparum in erythrocytes, SYBR Green DNA, 72 h; series mostly up to 12.8 µM
How it was run: as §1

[1] = S16 Schwann cell PMP22 intronic element beta-lactamase assay (AID 624044; calls by dose curve; note: nearly all actives have a fitted effect of over 15% in size)
How it was run: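 Rat S16 Schwann cells with beta-Lac driven by a PMP22 intronic element, compound-treated 24 h at 37 °C. LiveBLAzer FRET B/G read: 460 nm normalized to potassium clavulanate vs DMSO; 535 nm FRET as viability; concentration-effect curves classified.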

CP297 = experiment: qHTS profiling for inhibitors of Plasmodium falciparum proliferation (AID 504749); note: nearly all actives have a fitted effect of over 60% in size; note: potency is the fitted concentration of half-maximal effect; conditions: P. falciparum in erythrocytes, SYBR Green DNA, 72 h; series mostly up to 12.8 µM
How it was run: as §1

Measured: Potency

CC[C@@]12CCCN3CCc4c(n(c5ccccc45)C(=O)C1)[C@H]32
not listed: 7G8 | CP268 | DIV14 | DIV17 | ICS | W2 | [1] | CP297
inactive: all other assays above

CO[C@]1(NC(=O)CSCC#N)C(=O)N2C(C(=O)O)=C(CSc3nnnn3C)CS[C@H]21
not listed: CP266 | [1] | CP297
inactive: all other assays above

CCn1cc(C(=O)O)c(=O)c2cc(F)c(N3CCN[C@@H](C)C3)c(F)c21
not listed: TAB109 | CP268
inactive: all other assays above

CO/N=C(\C(=O)N[C@@H]1C(=O)N2C(C(=O)O)=C(COC(C)=O)CS[C@@H]12)c1csc(N)n1
inactive: all assays above

C[C@@H]1c2cccc(O)c2C(O)=C2C(=O)[C@@]3(O)C(O)=C(C(N)=O)C(=O)[C@@H](N(C)C)[C@@H]3[C@@H](O)[C@@H]21
inactive: [1] | CP192 | CP211
active: 7G8 3980 nM | ICS 3550 nM | W2 4260 nM

N[C@@H](CO)C(=O)NNCc1ccc(O)c(O)c1O
not listed: W2
inactive: all other assays above

O=C(C1CCCCC1)N1CC(=O)N2CCc3ccccc3[C@@H]2C1
inactive: [1]

O=C(c1ccccc1)c1ccc2n1CC[C@H]2C(=O)O
not listed: CP266 | CP297
inactive: all other assays above

CCCN[C@@H](C)C(=O)Nc1ccccc1C
not listed: CP266
inactive: all other assays above

C[C@@H](CCc1ccccc1)NC[C@H](O)c1ccc(O)c(C(N)=O)c1
active: 7G8 11200 nM
not listed: 3D7 | GB4 | PAD | DIV14 | DIV17 | ICS | W2
inactive: all other assays above

NC(=O)c1cc[n+](CC2=C(C(=O)O)N3C(=O)[C@@H](NC(=O)[C@H](c4ccccc4)S(=O)(=O)[O-])[C@@H]3SC2)cc1
active: 3D7 1120 nM | 7G8 178 nM | CP260 1410 nM | CP268 4050 nM | CP297 6420 nM | DIV14 721 nM | DIV17 572 nM | GB4 907 nM | ICS 355 nM | PAD 1410 nM | TAB109 1410 nM | W2 510 nM
inactive: [1]

CC(C)(C)NC[C@H](O)c1cc(O)cc(O)c1
not listed: CP211 | TAB109 | DIV14 | [1]
inactive: all other assays above

CCCN(CCC)C(=O)[C@@H](CCC(=O)O)NC(=O)c1ccccc1
not listed: [1] | CP297
inactive: all other assays above

CC[C@]1(C)CC(=O)NC1=O
not listed: CP203
inactive: all other assays above

CC(=O)OCC1=C(C(=O)O)N2C(=O)[C@@H](NC(=O)CSc3ccncc3)[C@@H]2SC1
inactive: all assays above

CCN(CC)CCC[C@H](C)Nc1c2ccc(Cl)cc2nc2ccc(OC)cc12
active: 3D7 89.1 nM | 7G8 282 nM | AA1029 631 nM | CP192 478 nM | CP194 1510 nM | CP203 2130 nM | CP211 1510 nM | CP260 501 nM | CP266 1510 nM | CP268 478 nM | CP297 536 nM | CP315 3010 nM | DIV14 478 nM | DIV17 536 nM | GB4 379 nM | ICS 158 nM | PAD 398 nM | TAB109 501 nM | W2 338 nM
inactive: [1]

CCC[C@H]1C(=O)N2C(N(C)C)=Nc3ccc(C)cc3N2C1=O
inactive: all assays above

CN(C)[C@H]1C(=O)C(C(=O)NCN2CCCC2)=C(O)[C@]2(O)C(=O)C3=C(O)c4c(O)cccc4[C@@](C)(O)[C@H]3C[C@@H]12
inactive: all assays above

CO[C@H]1C[C@@H](O[C@@H]2[C@H](C)[C@H](O[C@@H]3O[C@@H](C)C[C@@H](N(C)C)[C@@H]3O)[C@H](C)C[C@]3(CO3)C(=O)[C@H](C)[C@H](O)[C@H](C)[C@H](C)OC(=O)[C@@H]2C)O[C@@H](C)[C@H]1O
inactive: all assays above

CC[C@H](NC(C)C)[C@H](O)c1ccc(O)c(O)c1
not listed: 3D7 | CP260 | GB4 | 7G8 | DIV14 | DIV17 | ICS | W2
inactive: all other assays above

CCN(CC)CC#CCOC(=O)[C@@](O)(c1ccccc1)C1CCCCC1
inactive: [1] | CP192 | CP203 | CP266 | CP315
active: 7G8 8910 nM | DIV14 7570 nM | DIV17 4780 nM | W2 5360 nM

CC1(C)O[C@@H]2C[C@H]3[C@H]4C[C@H](F)C5=CC(=O)C=C[C@@]5(C)[C@@H]4[C@H](O)C[C@]3(C)[C@]2(C(=O)CO)O1
inactive: all assays above

CCN(CC)CCC[C@H](C)Nc1ccnc2cc(Cl)ccc12
active: 3D7 158 nM | 7G8 1000 nM | AA1029 8910 nM | CP211 6750 nM | CP260 3980 nM | CP268 4260 nM | DIV14 1690 nM | DIV17 3790 nM | GB4 1510 nM | ICS 3980 nM | PAD 3550 nM | TAB109 3550 nM | W2 6010 nM
inactive: [1]
